Source: PubChem BioAssay (Tox21)
Values joined by “and” are separate entries in the source; they are usually repeats but may differ in a detail not shown here. Equal values may be shown once. Records with an inconclusive call do not appear. A number with no mark means an inactive call. Active and inactive are the calls of the source. Calls follow the shape of the dose curve; as a rule, active = well fitted cell-killing curve with a large enough effect in the repeat runs; inconclusive = weak or mixed curves, or effect the other way; inactive = no such curve, though single readings can be large or run the other way.

Experiment: qHTS assay to identify small molecule antagonists of the peroxisome proliferator-activated receptor gamma (PPARg) signaling pathway - cell viability counter screen (AID 743194); also: nearly all actives have a fitted effect of over 55% in size
Details: PPARg-bla HEK293H viability, CellTiter-Glo luminescence, 17 h; Potency: co-treated with 50 nM rosiglitazone unless noted; series mostly up to 62.6 µM; activity change, negative = cytotoxicity: at the top concentration
Description: U.S. Tox21 Program National Center for Advancing Translational Sciences [NCATS] NIH Chemical Genomics Center [NCGC] U.S. Environmental Protection Agency [EPA] National Institutes of Environmental Health Sciences [NIEHS] National Toxicology Program [NTP] U.S. Food and Drug Administration [FDA] Tox21 Assay Overview: The peroxisome proliferator-activated receptors (PPARs) are lipid-activated transcription factors of the nuclear receptor superfamily with three distinct subtypes namely PPAR alpha, PPAR delta (also called PPAR beta) and PPAR gamma (PPARg). All these subtypes heterodimerize with Retinoid X receptor (RXR) and these heterodimers regulate transcription of various genes. PPAR-gamma receptor (glitazone receptor) is involved in the regulation of glucose and lipid metabolism. To identify the compounds that activate PPAR-gamma signaling, GeneBLAzer PPAR gamma UAS-bla HEK293H cell line (Invitrogen, Carlsbad, CA, USA) containing a beta-lactamase reporter gene under the control of an Upstream Activator Sequence (UAS) was used to screen the Tox21 compound library. The cytotoxicity of the Tox21 compound library against the PPARg-bla cell line was tested in parallel by measuring the cell viability using CellTiter-Glo assay in the same wells.
Tox21 Assay Protocol Summary: PPARg-bla cells were dispensed at 3000 cells/5uL/well in 1536-well black wall/clear bottom plates using a Multidrop Combi (Thermo Fisher Scientific, Waltham, MA) dispenser. After the assay plates were incubated at 37 C and 5% CO2 for 5 h, 23 nL of compounds dissolved in DMSO, positive controls or DMSO only was transferred to the assay plate by a Pintool station (Kalypsys, San Diego, CA), followed by addition of 1ul Rosiglitazone (50 nM, final concentration in the wells). The assay plates were incubated at 37 C for 17 h, and then 1 uL of LiveBLAzerTM B/G FRET substrate was added using a Bioraptr Flying Reagent Dispenser (FRD) workstation (Beckman Coulter, Indianapolis, IN, USA). The assay plates were incubated at room temperature for 1 h and fluorescence intensity was measured by an Envision plate reader (PerkinElmer, Shelton, CT). For cell viability readout that measures cytotoxicity, 4 ul/well of CellTiter-Glo reagent was added into the assay plates using a Flying Reagent Dispenser. After 30 min incubation at room temperature, the luminescence intensity in the plates was measured using a ViewLux plate reader (PerkinElmer).
% is scaled to controls: 0 for no effect and ±100 for the full control effect; potency is read from the fitted curve at half-maximal effect.

Q: Which “activity change, negative = cytotoxicity” value does the source give for `CC(=O)Nc1ccc2c(c1)Cc1ccccc1-2` here?
A: Its value is -1.01% [at 81.1 µM, co-treated with 50 nM rosiglitazone].

Q: With `Cn1cc(C2=C(c3cn(C4CCN(Cc5ccccn5)CC4)c4ccccc34)C(=O)NC2=O)c2ccccc21` as the compound, how does the “activity change, negative = cytotoxicity” value read?
A: Its value is -12.1%.

Q: For `O=[N+]([O-])O.O=[N+]([O-])O.[Cd]`, which Potency is on record?
A: The Potency was 0.155 µM (active).

Q: Which Potency does the source give for `C[C@@H]1O[C@@H](O[C@H]2C[C@@H](O)[C@]3(CO)[C@H]4[C@H](O)C[C@]5(C)[C@@H](C6=CC(=O)OC6)CC[C@]5(O)[C@@H]4CC[C@]3(O)C2)[C@H](O)[C@H](O)[C@H]1O` here?
A: Its Potency is 13.1 nM (active) and 119 nM (active).

Q: With `CC1(C)C(/C=C(\Cl)C(F)(F)F)C1C(=O)OC(C#N)c1cccc(Oc2ccccc2)c1` (stereo not given) as the compound, how does the “activity change, negative = cytotoxicity” value read?
A: Its value is -4.08% [at 81.1 µM, co-treated with 50 nM rosiglitazone].

Q: With `Fc1cccc(Cl)c1CCl` as the compound, how does the “activity change, negative = cytotoxicity” value read?
A: The value was -12.1%.

Q: Which “activity change, negative = cytotoxicity” value does the source give for `CC(=O)c1cc(C(C)(C)C)cc2c1CCC2(C)C` here?
A: The value was -0.0757%.

Q: For `CC[C@H]1C[C@@H]2C[C@H]3c4[nH]c5ccc(OC)cc5c4CCN(C2)[C@@H]13`, which “activity change, negative = cytotoxicity” value is on record?
A: Its value is 0.425% [at 81.1 µM].

Q: For `Cc1cc(N=Nc2ccccc2C)ccc1N`, which “activity change, negative = cytotoxicity” value is on record?
A: The value was -10.7%.

Q: For `CC1(C)[C@H](C(=O)O[C@H](C#N)c2cccc(Oc3ccccc3)c2)[C@@H]1/C=C(\Cl)C(F)(F)F`, which “activity change, negative = cytotoxicity” value is on record?
A: Its value is 2.53%.

Q: With `O=c1oc2ccccc2c(O)c1Cc1c(O)c2ccccc2oc1=O` as the compound, how does the “activity change, negative = cytotoxicity” value read?
A: Its value is -9.13%.

Q: With `O=C(CCCN1CCC2(CC1)C(=O)NCN2c1ccccc1)c1ccc(F)cc1` as the compound, how does the “activity change, negative = cytotoxicity” value read?
A: Its value is -7.56%.

Q: For `Cc1cc(C)c(C2=C(OC(=O)CC(C)(C)C)C3(CCCC3)OC2=O)c(C)c1`, which “activity change, negative = cytotoxicity” value is on record?
A: Its value is 8.03% [at 81.1 µM, co-treated with 50 nM rosiglitazone].

Q: For `CC(C)(C)c1cc([N+](=O)[O-])cc(C(C)(C)C)c1O`, which Potency is on record?
A: Its Potency is 6.16 µM (active).

Q: Which Potency does the source give for `O=C(Nc1ccc2[nH]ccc2c1)c1cc2cc(F)ccc2n1Cc1cccc(F)c1` here?
A: Its Potency is 19.5 µM (active).

Q: For `ClC1=C(Cl)C2(Cl)C3C(Cl)C(Cl)CC3C1(Cl)C2(Cl)Cl` (stereo not given), which Potency is on record?
A: Its Potency is 24.5 µM (active).

Q: Which Potency does the source give for `CCOCn1c(-c2ccc(Cl)cc2)c(C#N)c(Br)c1C(F)(F)F` here?
A: The Potency was 1.95 µM (active).

Q: Which Potency does the source give for `CC(=O)[O-].CC(=O)[O-].[Hg+2]` here?
A: Its Potency is 0.977 µM (active).

Q: Which Potency does the source give for `CC[C@H](C)[C@H]1O[C@]2(C=C[C@@H]1C)C[C@@H]1C[C@@H](C/C=C(\C)[C@@H](O[C@H]3C[C@H](OC)[C@@H](O[C@H]4C[C@H](OC)[C@@H](O)[C@H](C)O4)[C@H](C)O3)[C@@H](C)/C=C/C=C3\CO[C@@H]4[C@H](O)C(C)=C[C@@H](C(=O)O1)[C@]34O)O2` here?
A: The Potency was 9.15 µM (active).

Q: Which Potency does the source give for `Clc1ccc(COC(Cn2ccnc2)c2ccc(Cl)cc2Cl)cc1` (stereo not given) here?
A: The Potency was 20.4 µM (active) and 19.4 µM (active) and 29.8 µM (active).

Q: For `Oc1ccc(C(c2ccc(O)cc2)(C(F)(F)F)C(F)(F)F)cc1`, which Potency is on record?
A: Its Potency is 43.6 µM (active).

Q: Which Potency does the source give for `ClC1=C(Cl)C2(Cl)C3C(Cl)C=CC3C1(Cl)C2(Cl)Cl` (stereo not given) here?
A: The Potency was 55.2 µM (active) and 24.5 µM (active).

Q: With `Cc1cc(C(F)(C(F)(F)F)C(F)(F)F)ccc1NC(=O)c1cccc(I)c1C(=O)NC(C)(C)CS(C)(=O)=O` as the compound, how does the “activity change, negative = cytotoxicity” value read?
A: The value was -19.6%.

Q: Which “activity change, negative = cytotoxicity” value does the source give for `CC(C)CCCCCCCOP(=O)(Oc1ccccc1)Oc1ccccc1` here?
A: Its value is -20.9% [at 81.1 µM, co-treated with 50 nM rosiglitazone].

Q: Which “activity change, negative = cytotoxicity” value does the source give for `CCCCOCN(C(=O)CCl)c1c(CC)cccc1CC` here?
A: The value was -16.6%.

Q: For `CN(C)C1CSSSC1`, which “activity change, negative = cytotoxicity” value is on record?
A: The value was -7.56%.

Q: With `O=CC(Br)(Br)Br` as the compound, how does the Potency read?
A: The Potency was 6.14 µM (active).

Q: With `CN(C)CCc1c[nH]c2cccc(O)c12` as the compound, how does the “activity change, negative = cytotoxicity” value read?
A: Its value is 15.2% [at 81.1 µM].

Q: Which “activity change, negative = cytotoxicity” value does the source give for `COc1ccc(OC)c(CC(C)N)c1` (stereo not given) here?
A: Its value is -12.6% [at 81.1 µM].

Q: For `CC(=O)[O-].[Tl+]`, which “activity change, negative = cytotoxicity” value is on record?
A: Its value is 21.4% [at 81.1 µM, co-treated with 50 nM rosiglitazone].

Q: Which “activity change, negative = cytotoxicity” value does the source give for `ClC(Cl)=C(Cl)Cl` here?
A: The value was 6.99%.

Q: For `N#CSCSC#N`, which Potency is on record?
A: The Potency was 27.3 µM (active).

Q: Which Potency does the source give for `CC1(C)CN=C(NN=C(/C=C/c2ccc(C(F)(F)F)cc2)/C=C/c2ccc(C(F)(F)F)cc2)NC1` here?
A: Its Potency is 9.77 µM (active).

Q: With `CCCN(CCC)CCc1c[nH]c2ccccc12` as the compound, how does the “activity change, negative = cytotoxicity” value read?
A: Its value is -12.7% [at 81.1 µM].

Q: For `CN(C)C(=S)[S-].CN(C)C(=S)[S-].[Cu+2]`, which Potency is on record?
A: The Potency was 2.12 µM (active).

Q: Which Potency does the source give for `Oc1cc(Cl)c(Cl)c(Cl)c1` here?
A: Its Potency is 13.1 µM (active).

Q: Which “activity change, negative = cytotoxicity” value does the source give for `CCCN(CC)CC1COC2(CCC(C(C)(C)C)CC2)O1` (stereo not given) here?
A: Its value is -28.2%.

Q: With `COc1ccc(N)cc1N` as the compound, how does the Potency read?
A: The Potency was 21 µM (active).

Q: With `O=C(CCl)Nc1ccccc1` as the compound, how does the Potency read?
A: Its Potency is 15.5 µM (active).

Q: Which “activity change, negative = cytotoxicity” value does the source give for `O=C(CBr)c1ccc(O)cc1` here?
A: The value was 7.84%.
